According to PubChem BioAssay (NCATS):
“And” between values parts separate entries of the source, which are not always exact repeats. Equal entries are not always repeated. Unmarked numbers belong to inactive results. Calls come from the whole dose curve; as a rule, active = well fitted activation curve with a large enough effect; inconclusive = small, poorly fitted or top-dose-only effect; inactive = flat fitted curve, though single readings scatter.

Target: Peroxisome proliferator-activated receptor alpha (Homo sapiens) (UniProt Q07869)
Assay: qHTS assay for small molecule agonists of the peroxisome proliferator-activated receptor alpha (PPARalpha) signaling pathway (AID 651778); note: % of control where 0% means no effect
Conditions: PathHunter PPARalpha complementation, chemiluminescence, 6 h; max response: active compounds read high
Description: National Center for Advancing Translational Sciences [NCATS]
NIH Chemical Genomics Center [NCGC]
U.S. Environmental Protection Agency [EPA]
National Institutes of Environmental Health Sciences [NIEHS]
National Toxicology Program [NTP]
The Peroxisome proliferator-activated receptors (PPARs) are lipid-activated transcription factors of the nuclear receptor superfamily with three distinct subtypes (alpha, garmma and beta/delta). All these subtypes heterodimerize with retinoid X receptor and have different physiological functions. PPARalpha is highly expressed in tissues with high rates of mitochondrial fatty acid oxidation, such as liver, heart, muscle, kidney and cells of the arterial wall. PPARalpha is a major regulator of lipid metabolism and energy homeostasis.
A cell based assay was used to identify activators of PPARalpha. The assay detects binding of a ligand to PPARalpha leading to its activation, translocation and complementation thus forming a functional enzyme capable of hydrolyzing the substrate molecule and generating chemiluminescent signal.
2,000 cells in 6 uL/well were dispensed into white wall/solid bottom 1536-well plates using a Multidrop Combi (Thermo Scientific) dispenser. After incubation 37 C and 5% CO2 overnight, 23 nL compound or DMSO only were transferred by a pin tool. The plates were incubated for 6 hr at 37 C and 5% CO2. 3 ul PathHunter detection reagent (Discoverx) was then added to each well and following 60 min incubation at room temperature, chemiluminescence was quantified on a ViewLux CCD-based plate reader.

Sequence of Peroxisome proliferator-activated receptor alpha (Homo sapiens) (Q07869 whole entry, looked up): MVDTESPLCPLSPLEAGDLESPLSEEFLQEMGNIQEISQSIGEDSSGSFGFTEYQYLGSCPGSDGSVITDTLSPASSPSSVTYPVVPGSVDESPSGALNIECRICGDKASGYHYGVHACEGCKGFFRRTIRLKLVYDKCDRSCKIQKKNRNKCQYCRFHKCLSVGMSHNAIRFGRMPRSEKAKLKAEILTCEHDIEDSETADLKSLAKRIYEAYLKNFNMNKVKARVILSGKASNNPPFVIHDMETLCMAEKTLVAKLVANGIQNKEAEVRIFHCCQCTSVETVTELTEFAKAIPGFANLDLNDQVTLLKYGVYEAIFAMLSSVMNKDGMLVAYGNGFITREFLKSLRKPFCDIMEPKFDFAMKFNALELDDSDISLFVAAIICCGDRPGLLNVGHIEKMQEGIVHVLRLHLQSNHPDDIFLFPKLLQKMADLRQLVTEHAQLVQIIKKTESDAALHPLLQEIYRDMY

| Compound | max response |
| --- | --- |
| CCCSC(=O)N(CCC)CCC | -0.593% |
| Cc1cc(C2CC2)nc(Nc2ccccc2)n1 | 5.58% |
| CCNc1nc(NC(C)C)nc(OC)n1 | -1.03% |
| Cn1c(-c2ccccc2)cc(-c2ccccc2)[n+]1C | -0.162% |
| Cc1cc(Cl)ccc1OCC(=O)O | 0.459% and -1.12% |
| CCNc1nc(NC(C)C)nc(SC)n1 | -2.07% |
| O=C(O)C1(O)c2ccccc2-c2ccc(Cl)cc21 (stereo not given) | 13.5% |
| CS(=O)(=O)c1cc(C(F)(F)F)ccc1C(=O)c1cnoc1C1CC1 | -3.75% |
| O=C(NC(=O)c1c(F)cccc1F)Nc1cc(Cl)c(OC(F)(F)C(F)C(F)(F)F)c(Cl)c1F (stereo not given) | 6.43% |
| CCCSP(=O)(OCC)Oc1ccc(Br)cc1Cl (stereo not given) | -0.001% |
| CCCCCCCCCCCCC1=C(OC(C)=O)C(=O)c2ccccc2C1=O | -5.69% |
| CCC[CH2][Sn]([CH2]CCC)([CH2]CCC)[CH2]CCC | -1.25% |
| COP(=O)(OC)SCn1c(=O)oc2cc(Cl)cnc21 | -1.8% |
| CCC(C)(c1ccc(O)cc1)c1ccc(O)cc1 | -1.57% |
| Clc1ccc(-c2cc(Cl)c(Cl)cc2Cl)cc1Cl | 0.243% |
| ClCc1ccccc1Cl | 1.31% |
| CCC(C)(CC)c1cc(NC(=O)c2c(OC)cccc2OC)on1 | -1.49% |
| CC1=C(C(=O)Nc2ccccc2)S(=O)(=O)CCO1 | -2.04% |
| CCOP(=S)(OCC)Oc1ccc(S(C)=O)cc1 (stereo not given) | -1.54% |
| CS/C(C)=N/OC(=O)N(C)SN(C)C(=O)O/N=C(\C)SC | -1.01% |

| Compound | max response |
| --- | --- |
| CCC[CH2][Sn](=[O])[CH2]CCC | -3.37% |
| C[C@@H]1CC[C@@]2(OC1)O[C@H]1[C@@H](O)[C@H]3[C@@H]4CC[C@H]5C[C@@H](O[C@@H]6O[C@H](CO)[C@H](O[C@@H]7O[C@H](CO)[C@@H](O)[C@H](O[C@@H]8OC[C@@H](O)[C@H](O)[C@H]8O)[C@H]7O[C@@H]7O[C@H](CO)[C@@H](O)[C@H](O[C@@H]8O[C@H](CO)[C@@H](O)[C@H](O)[C@H]8O)[C@H]7O)[C@H](O)[C@H]6O)[C@H](O)C[C@]5(C)[C@H]4CC[C@]3(C)[C@H]1[C@@H]2C | -5.72% |
| O=S(=O)(c1ccc(Cl)cc1)c1cc(Cl)c(Cl)cc1Cl | -3.59% |
| c1ccc2cc3c(cc2c1)-c1cccc2cccc-3c12 | 13.7% and 0.159% |
| Cc1cccc2sc3nncn3c12 | -0.811% |
| CCOP(=S)(OCC)SCC(=O)NC(C)C | -4.11% |
| O=[N+]([O-])Nc1nccn1Cc1ccc(Cl)nc1 | -0.0433% |
| CCOC1Oc2ccc(OS(C)(=O)=O)cc2C1(C)C (stereo not given) | -0.11% |
| O=[N+]([O-])c1cc(C(F)(F)F)c(Cl)c([N+](=O)[O-])c1Nc1ncc(C(F)(F)F)cc1Cl | -9.03% |
| CN1COCN(Cc2cnc(Cl)s2)/C1=N\[N+](=O)[O-] | -1.32% |
| CCC(C)Nc1c([N+](=O)[O-])cc(C(C)(C)C)cc1[N+](=O)[O-] (stereo not given) | 8.22% |
| CCC(C)(C)c1cc(-n2nc3ccccc3n2)c(O)c(C(C)(C)CC)c1 | 0.0334% |
| COC(=O)c1c(C(F)F)nc(C(F)(F)F)c(C2=NCCS2)c1CC(C)C | -1.35% |
| Clc1ccc([C@@]2(Cn3cncn3)C[C@@H](Br)CO2)c(Cl)c1 | -2.47% |
| CNC(=O)O/N=C(\C)SC | -0.714% |
| CC(C)=C[C@@H]1[C@@H](C(=O)OCN2C(=O)C3=C(CCCC3)C2=O)C1(C)C | -0.573% |
| CCOc1nc(NC)nc(NC(=O)NS(=O)(=O)c2ccccc2C(=O)OC)n1 | -5.58% |
| CCNc1nc(Cl)nc(NC(C)(C)C#N)n1 | 0.299% |
| Cn1cc(-c2ccccc2)c(=O)c(-c2cccc(C(F)(F)F)c2)c1 | 1.29% |
| Nc1cccc(Cl)c1Cl | -3.86% |
